PubChem BioAssay AID463173 (ICCB-Longwood Screening Facility, Harvard Medical School, 2010)
Out of some 52,000 compounds screened, about 4,300 (8.3%) were called active. Cut-off read from the data, not from the text of the source: active = survival mostly below about 52% (no sharp cut-off); inactive = mostly above about 56%. The full list was thinned out, with actives kept by preference.

Tested on: DeltatarO mutant
Test: growth inhibition of S. aureus wild type versus tarO mutant, primary screen, teichoic acid synthesis inhibitors, RN4220, OD600 (AID 463173)
Conditions: OD600, 18 h, active compounds read low, screened at 18.75 µg/mL (by protocol)

Structure (SMILES) | survival
COc1ccc(C(=O)Nc2nc3ccccc3n2CCOc2ccc(Cl)cc2)cc1 | -5% (active)
COc1cc(C2C(C(=O)Nc3ccc(C)cc3C)=C(C)Nc3nc(SCc4ccccc4)nn32)cc(OC)c1OC (stereo unspecified) | 64% (inactive)
CC1CCC(NC(=O)C2(C)Cc3ccccc3C(=O)N2Cc2ccccc2Cl)CC1 (stereo unspecified) | 48% (inactive)
CC1=C(c2ccc(C(C)C)cc2)S(=O)(=O)N=C1N1CCC(C(=O)NCc2ccco2)CC1 | 79% (inactive)
CCc1cccc(C)c1NC(=O)c1ccc2c(c1)CCN2S(=O)(=O)c1ccc(Cl)cc1 | 67% (inactive)
CN1CCN(S(=O)(=O)c2ccc(Br)c3ccccc23)CC1 | 99% (inactive)
CCSC1=C(C#N)C2(CCCCC2)C(C#N)=C(N)N1 | 68% (inactive)
Cc1csc(N(C)C(=O)CSc2nnc(COc3cccc4ccccc34)o2)n1 | 56% (inactive)
CCN1/C(=C2/SC(=S)N(N)C2=O)Sc2ccccc21 | 77% (inactive)
CSc1nc(-c2ccc(Cl)cc2)nn1C(C)=O | 57% (inactive)
COc1ccccc1C(=O)Nc1c(C(=O)Nc2ccccc2F)oc2ccccc12 | 13% (active)
CCCCCNC(=O)c1c[nH]c2ccc(S(=O)(=O)N3CCC(C)CC3)cc2c1=O | 97% (inactive)
COc1ccccc1OCC(=O)NCC(c1ccc(Cl)cc1)N1CCCCC1 (stereo unspecified) | 61% (inactive)
CC(C)CC(=O)Nc1cccc(-c2nc3ccccc3[nH]2)c1 | 68% (inactive)
O=c1cc(-c2ccccc2)n2c(SCc3cccc([N+](=O)[O-])c3)nnc2[nH]1 | 69% (inactive)
CCCc1nc2ccccc2n2c(-c3cccc(C)c3)c3c(=O)n(C)c(=O)n(C)c3c12 | 67% (inactive)
CCCn1c(SCc2nc(-c3ccc(OC)cc3OC)no2)nnc1-c1ccc(Cl)cc1 | 53% (inactive)
CCNc1cc(N2CCN(C3CCCCC3)CC2)c2noc3c2c1C(=O)c1ccccc1-3 | 73% (inactive)
Cc1ccc2nc(Cl)c3cc(C(=O)N4CCCC(C)C4)sc3c2c1 (stereo unspecified) | -7% (active)
CCC1CCCCN1C(=O)CSc1nc(-c2ccc(OC)c(OC)c2)cc(C(F)(F)F)n1 (stereo unspecified) | -3% (active)
COC(=O)CN1C(=O)C(C)(C)c2cc(S(=O)(=O)Nc3ccc(C(C)C)cc3)ccc21 | 79% (inactive)
COc1ccc(CCNC(=O)C2CCCN(S(=O)(=O)c3ccc4c(c3)oc(=O)n4C)C2)cc1OC (stereo unspecified) | 72% (inactive)

Structure (SMILES) | survival
CCc1ccc(CN(Cc2ccco2)C(=O)c2cc(-c3ccc(Cl)cc3)on2)cc1 | 75% (inactive)
O=C(Cn1cnc2onc(-c3ccc(F)cc3)c2c1=O)Nc1ccc(F)c(Cl)c1 | 84% (inactive)
COc1cccc(NC(=O)Cn2c(=O)n(-c3cccc(OC)c3)c(=O)c3sc4ccccc4c32)c1 | 65% (inactive)
CCCCN(CCCC)c1ncnc2c1cnn2-c1cccc(C)c1 | 74% (inactive)
CCc1ccc(S(=O)(=O)NCc2cccn2Cc2cccc(C)c2)cc1 | 79% (inactive)
O=C(NCc1ccc(F)cc1)c1ccc2c(c1)N(Cc1ccc(F)cc1Cl)C(=O)CS2 | 57% (inactive)
Cc1ccccc1C(=O)Nc1sc2c(c1C(=O)N1CCCCC1)CCC(C(C)(C)C)C2 (stereo unspecified) | -2% (active)
CCCN(CCC)CCCNC(=O)c1sc2nc3n(c(=O)c2c1C)CCC3 | 79% (inactive)
Cc1cc(C)cc(N2CCn3c2nc2c3c(=O)n(CCc3ccccc3)c(=O)n2C)c1 | 89% (inactive)
COc1cccc(-c2nnc(-c3ccccc3NC(=O)c3ccc(F)cc3F)o2)c1 | 78% (inactive)
CC(C)c1ccc(-c2noc(SCC(=O)N3CCCCC3)n2)cc1 | 72% (inactive)
CCOC(=O)c1c(-c2ccccc2)oc2ccc(N(C(C)=O)S(=O)(=O)c3ccccc3)cc12 | 60% (inactive)
O=C(c1cc2c(=O)[nH]c3ccccc3c2s1)N1CCN(c2ccc(F)cc2)CC1 | 51% (inactive)
Cc1cccc(-c2noc(-c3cccnc3NCc3ccco3)n2)c1 | 44% (active)
COc1cc2c(cc1NC(=O)COc1ccc(Br)c(C)c1)oc1ccccc12 | 49% (inactive)
CC1(C)CC(=O)c2cc(-c3nc(-c4ccc(Cl)cc4)cs3)c(=O)n(-c3cccc(F)c3)c2C1 | 70% (inactive)
Cc1c(C(=O)NCc2ccccc2)sc2nc3n(c(=O)c12)CCCCC3 | 56% (inactive)
Cc1ccc(C(=O)CSc2nc(-c3ccccc3)nc3c2CCCC3)cc1 | 36% (active)
CCc1cccc(NC(=O)COc2cc(=O)n(CC)c3ccccc23)c1 | 115% (inactive)
COc1ccccc1NC(=O)c1cccc(S(=O)(=O)N2CCCCCC2)c1 | 40% (active)
O=C(Nc1nnc(N2CCCCCC2)s1)Nc1ccccc1C(F)(F)F | 80% (inactive)
CCC(C)c1ccc(OCC(=O)Nc2cccc(-c3nc4ncccc4o3)c2)cc1 (stereo unspecified) | 19% (active)

Structure (SMILES) | survival
CC(C)Cn1c(N2CCN(C(=O)Nc3ccc(Cl)cc3)CC2)nc2ccccc21 | 102% (inactive)
CCc1ccccc1NC(=O)c1noc2c1CC(C(C)(C)C)CC2 (stereo unspecified) | -6% (active)
Cc1ccc(NC(=O)CSc2ncc3c(n2)-c2ccc(Cl)cc2N(C)S3(=O)=O)cc1F | 69% (inactive)
COC(=O)c1c(NC(=O)C(C)Oc2ccc(Cl)cc2Cl)sc2c1CCCC2 (stereo unspecified) | 46% (inactive)
Cc1ccc(CN(Cc2ccco2)c2cnc(S(C)(=O)=O)nc2C(=O)Nc2ccc(Br)cc2)o1 | 105% (inactive)
CCOC(=O)c1ccc(N2C(=O)c3[nH]nc(-c4ccc(C)cc4)c3C2c2cccc(F)c2)cc1 (stereo unspecified) | 117% (inactive)
COc1ccc2oc(=O)cc(CN3CCN(c4ccc(F)cc4)CC3)c2c1 | 61% (inactive)
O=C(c1ccc(F)cc1)n1nc(-c2cccnc2)nc1NCc1ccc(F)cc1 | 73% (inactive)
Cc1cc(F)ccc1NC(=O)Cn1cc(S(=O)(=O)NC(C)C)c(S(=O)(=O)NC(C)C)c1 | 90% (inactive)
Cc1ccc(C2CCN(C(=O)Nc3ccc(Cl)c(Cl)c3)C2)cc1 (stereo unspecified) | 20% (active)
COc1ccc(NC(=O)c2oc3ccccc3c2NC(=O)C23CC4CC(CC(C4)C2)C3)c(OC)c1 | 67% (inactive)
Cc1ccc(NC(=O)Cn2ccn(-c3ccccc3)c(=O)c2=O)cc1 | 56% (active)
CSc1ccc(-c2nc3cc(C)ccn3c2Nc2ccc(C)cc2)cc1 | 95% (inactive)
CCOC(=O)c1ccc(NC(=O)CC2Sc3ccc(C(F)(F)F)cc3NC2=O)cc1 (stereo unspecified) | 78% (inactive)
COc1nc(-c2ccc(C)cc2)ccc1-c1noc(-c2ccc(C(C)(C)C)cc2)n1 | 47% (inactive)
COc1ccc(OCCCCn2c(-c3ccc(Cl)cc3)nc3ccccc3c2=O)cc1 | 34% (active)
CCCOc1ccc(C2C(=O)N(C3CCCCCC3)CC(=O)N2CCC)cc1OC (stereo unspecified) | -4% (active)
O=C(CCc1ccccc1)NC1CC(=O)N(c2ccccc2)C1 (stereo unspecified) | 94% (inactive)
COc1ccc(S(=O)(=O)N2CCN(Cc3nc4ccc(C)cc4o3)CC2)cc1OC | 84% (inactive)
Cc1ccccc1N(C)S(=O)(=O)c1nnc(NC(=O)C(C)C)s1 | 69% (inactive)
CC1CCN(S(=O)(=O)c2cc(C(=O)NCc3ccc(N(C)C)cc3)n(C)c2)CC1 | 93% (inactive)
CCn1cc(C(=O)NCCc2ccc(C)cc2)c(=O)c2cc(S(=O)(=O)N3CCc4ccccc4C3)ccc21 | 67% (inactive)
